Consider three molecules from PubChem BioAssay (EPA / NIEHS).

The target of assay [1] is Transcription factor E2F1 (Homo sapiens) (UniProt Q01094). Nature of the assay: ATG_E2F_CIS: Attagene CIS-FACTORIAL HepG2 Assay for human E2F Transcription Factor 1 (AID 2282935). The settings on record: HepG2 Attagene cis-reporter, E2F reporter RNA transcripts; actives raise or lower the signal. The procedure, abridged:
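First, HepG2 cells were transfected with reporter transcription units. Next, they were dosed for 24 h. Then RNA was isolated, converted to cDNA, PCR-amplified, FAM-labeled, HpaI-digested and analyzed by capillary electrophoresis.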

A short description of assay [2]: ATG_E_Box_CIS: Attagene CIS-FACTORIAL HepG2 Assay for human Enhancer Box (E-box) (AID 2282936). The settings on record: HepG2 E-box cis-reporter transcription, actives raise or lower the signal. Put shortly:
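Endogenous transcription factor activity was sensed in human HepG2 liver cells through transfected cis-promoter reporter units. After 24 h of dosing, total RNA was reverse-transcribed and reporter cDNA resolved by capillary electrophoresis.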

Assay [3] can be described thus: ATG_M_61_CIS: Attagene CIS-FACTORIAL HepG2 Assay for M61 Transcription Factor (Internal Marker) (AID 2282937). To be noted: HepG2 Attagene CIS-FACTORIAL M61 internal marker reporter; actives raise or lower the signal. The procedure, abridged:
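Readout is reporter mRNA by RT-PCR, fluorescent primer extension and capillary electrophoresis, with gain or loss fitted relative to DMSO. Transfected HepG2 cells carrying endogenous-TF-driven cis reporters were exposed to chemicals for 24 hours.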

The nature of assay [4]: ATG_EGR_CIS: Attagene CIS-FACTORIAL HepG2 Assay for human Early Growth Response 1 (EGR1) (AID 2282938). The settings on record: HepG2 Attagene CIS-FACTORIAL EGR reporter mRNA; actives raise or lower the signal. Put shortly:
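After 24 h compound exposure, RNA from reporter-transfected HepG2 cells was reverse-transcribed, PCR-amplified, fluorescently labelled and resolved by capillary electrophoresis. EGR1 reporter transcript changes, up or down, were fitted against DMSO, reflecting endogenous transcription-factor activity.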

Assay [5] in a line: ATG_M_19_CIS: Attagene CIS-FACTORIAL HepG2 Assay for M19 Transcription Factor (Internal Marker) (AID 2282939). The settings on record: HepG2 Attagene CIS-FACTORIAL M19 internal marker reporter; actives raise or lower the signal. Put shortly:
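Background-control endpoint from a multiplexed HepG2 reporter panel. Cells carrying cis-regulated reporter constructs are treated 24 h, then reporter transcripts are amplified, fluorescently labelled and sized by capillary electrophoresis. DMSO defines baseline.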

The nature of assay [6]: ATG_ERE_CIS: Attagene CIS-FACTORIAL HepG2 Assay for Estrogen Response Element (ERE) (AID 2282940). To be noted: HepG2 ERE cis-reporter, Attagene RNA transcript; actives raise or lower the signal. The procedure, abridged: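 Cells used were human hepatoma HepG2, transfected with multiple reporter transcription units under cis-regulatory promoters. Reporter mRNA, read 24 h post-dosing via fluorescent RT-PCR products on capillary electrophoresis, was fitted bidirectionally relative to DMSO.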

Assay [7] can be described thus: ATG_Ets_CIS: Attagene CIS-FACTORIAL HepG2 Assay for human Erythroblast Transformation Specific (ETS) (AID 2282941). To be noted: HepG2 ETS cis-reporter transcription, actives raise or lower the signal. Put shortly:
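Cis-regulated reporter mRNA induction in HepG2 (transient transfection), 24 h exposure, RT-PCR plus capillary electrophoresis detection; DMSO serves as negative control and baseline.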

The target of assay [8] is Hepatocyte nuclear factor 3-beta (Homo sapiens) (UniProt Q9Y261). Nature of the assay: ATG_FoxA2_CIS: Attagene CIS-FACTORIAL HepG2 Assay for human Forkhead box A2 (FOXA2) (AID 2282942). The settings on record: HepG2 cis-reporter transcription factor activity, 24 h; actives raise or lower the signal. Put shortly: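 Endogenous transcription factor activity is captured via cis-element-driven reporter transcripts in transfected HepG2. Total RNA taken at 24 h post-dosing; labelled RT-PCR products resolved by capillary electrophoresis. Gain or loss fitted versus DMSO.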
Hepatocyte nuclear factor 3-beta (Homo sapiens), sequence (Q9Y261 whole entry, looked up): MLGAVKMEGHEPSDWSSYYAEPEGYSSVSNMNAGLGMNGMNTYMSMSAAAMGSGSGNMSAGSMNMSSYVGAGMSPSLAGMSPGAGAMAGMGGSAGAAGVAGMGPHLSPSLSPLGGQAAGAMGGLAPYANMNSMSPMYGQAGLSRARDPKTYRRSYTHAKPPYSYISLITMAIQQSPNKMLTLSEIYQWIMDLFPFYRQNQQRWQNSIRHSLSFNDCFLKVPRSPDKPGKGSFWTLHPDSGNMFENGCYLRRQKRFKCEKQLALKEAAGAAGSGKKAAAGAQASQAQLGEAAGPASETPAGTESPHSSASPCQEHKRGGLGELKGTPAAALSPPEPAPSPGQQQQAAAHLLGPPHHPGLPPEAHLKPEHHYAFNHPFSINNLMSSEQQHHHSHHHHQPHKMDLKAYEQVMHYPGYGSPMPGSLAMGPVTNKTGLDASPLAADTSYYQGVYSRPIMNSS

A short description of assay [9]: ATG_FoxO_CIS: Attagene CIS-FACTORIAL HepG2 Assay for human Forkhead box O (FoxO) (AID 2282943). The settings on record: HepG2 Attagene cis-reporter, FoxO element, mRNA; actives raise or lower the signal. Put shortly: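 Values reflect reporter mRNA induction or loss in HepG2 cells 24 h post-dosing, fitted bidirectionally with DMSO as negative control and baseline. Detection used RT-PCR and fluorescence capillary electrophoresis.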

Assay [10] in a line: ATG_GATA_CIS: Attagene CIS-FACTORIAL HepG2 Assay for human GATA Binding Protein (AID 2282944). The settings on record: HepG2 GATA cis-element reporter, Attagene multiplex mRNA; actives raise or lower the signal. Put shortly: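 Endogenous transcription factor activity was captured through cis-promoter-driven reporters in transfected HepG2 cells. After 24 h exposure, reporter transcripts were quantified by RT-PCR with fluorescent capillary electrophoresis, and responses fitted both directions against DMSO.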

The nature of assay [11]: ATG_GLI_CIS: Attagene CIS-FACTORIAL HepG2 Assay for human Zinc Finger Protein GLI1 (AID 2282945). To be noted: HepG2, Attagene cis-factorial reporter mRNA, GLI element; actives raise or lower the signal. Put shortly: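 HepG2 cells transiently transfected with cis-promoter multiplexed reporter units report endogenous transcription factor activity. After 24 h chemical exposure, reporter mRNA was quantified by RT-PCR, 6-FAM labelling, HpaI digestion and capillary electrophoresis, with bidirectional fitting against DMSO.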

The nature of assay [12]: ATG_GRE_CIS: Attagene CIS-FACTORIAL HepG2 Assay for human Glucocorticoid Response Elements (GRE) (AID 2282947). To be noted: HepG2 GRE cis-reporter, Attagene multiplex mRNA; actives raise or lower the signal. The procedure, abridged:
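Cells (HepG2) bearing transfected cis-promoter reporter transcription units were treated with chemical for 24 hours. Reporter mRNA was measured via RT-PCR with capillary electrophoresis, and activity was fitted in both directions relative to DMSO.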

The nature of assay [13]: ATG_ISRE_CIS: Attagene CIS-FACTORIAL HepG2 Assay for human Interferon Regulatory Factor 1 (IRF1) binding to an Interferon-Stimulated Response Element (ISRE) (AID 2282948). To be noted: HepG2 ISRE cis-reporter (Attagene), mRNA transcription readout; actives raise or lower the signal. Put shortly: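 Multiplexed mRNA reporter readout in human liver HepG2 cells: cis-element-driven reporters transfected, compound added for 24 h, transcripts amplified, fluorescently labelled and sized by capillary electrophoresis; curve fitting bidirectional against DMSO.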

Assay [14] can be described thus: ATG_M_06_CIS: Attagene CIS-FACTORIAL HepG2 Assay for M06 Transcription Factor (Internal Marker) (AID 2282950). The settings on record: HepG2 Attagene CIS-FACTORIAL M06 internal marker reporter; actives raise or lower the signal. The procedure, abridged: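 Steps: transfect HepG2 with multiplexed cis-element reporter constructs; dose chemical 24 h; extract RNA with DNase treatment; reverse-transcribe, PCR-amplify, 6-FAM label, HpaI digest; separate fragments by capillary electrophoresis. Activity fitted both directions versus DMSO.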

Assay [15] concerns the target Hypoxia-inducible factor 1-alpha (Homo sapiens) (UniProt Q16665). Briefly: ATG_HIF1a_CIS: Attagene CIS-FACTORIAL HepG2 Assay for human Hypoxia Inducible Factor 1 (HIF1A) (AID 2282951). To be noted: HepG2 Attagene cis-factorial HIF1a reporter transcription; actives raise or lower the signal. Put shortly:
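Activity is fitted in both directions relative to DMSO. Reporter transcripts are read by RT-PCR, fluorescent primer extension and capillary electrophoresis after 24 h chemical treatment. The cells are HepG2 carrying transiently transfected cis-element-driven reporter units responding to endogenous factors.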

For assay [16], the target named is Hepatocyte nuclear factor 6 (Homo sapiens) (UniProt Q9UBC0). Briefly: ATG_HNF6_CIS: Attagene CIS-FACTORIAL HepG2 Assay for human Hepatocyte Nuclear Factor 6 (HNF6) (AID 2282952). To be noted: HepG2 Attagene cis-factorial HNF6 reporter transcription; actives raise or lower the signal. The procedure, abridged: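 Using cis-element reporters in HepG2 liver cells, the assay tracks endogenous factor-driven transcription 24 h post-dosing. Signal comes from 6-FAM-labelled, HpaI-digested RT-PCR fragments, with gain or loss scored against DMSO.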
Hepatocyte nuclear factor 6 (Homo sapiens), sequence (Q9UBC0 whole entry, looked up, the tested form may be a part): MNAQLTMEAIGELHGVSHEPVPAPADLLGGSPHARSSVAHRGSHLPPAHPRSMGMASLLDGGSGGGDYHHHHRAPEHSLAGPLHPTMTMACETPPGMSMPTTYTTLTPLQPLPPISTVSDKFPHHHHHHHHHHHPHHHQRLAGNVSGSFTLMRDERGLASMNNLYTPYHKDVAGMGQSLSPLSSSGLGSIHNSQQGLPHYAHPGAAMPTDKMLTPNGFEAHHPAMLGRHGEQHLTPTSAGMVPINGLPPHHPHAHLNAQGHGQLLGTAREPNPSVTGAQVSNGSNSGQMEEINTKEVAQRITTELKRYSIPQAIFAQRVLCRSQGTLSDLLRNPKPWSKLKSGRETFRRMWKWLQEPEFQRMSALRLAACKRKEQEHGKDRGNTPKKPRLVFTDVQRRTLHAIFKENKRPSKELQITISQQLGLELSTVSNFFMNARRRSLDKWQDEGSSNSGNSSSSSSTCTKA

For assay [17], the target named is Heat shock factor protein 1 (Homo sapiens) (UniProt Q00613). Nature of the assay: ATG_HSE_CIS: Attagene CIS-FACTORIAL HepG2 Assay for human Heat Shock Transcription Factor 1 (HSE) (AID 2282953). To be noted: HepG2 HSE cis-reporter, Attagene RNA transcription; actives raise or lower the signal. Put shortly: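 Cells were transfected with cis-element-driven reporter constructs, dosed for 24 h, then total RNA was reverse-transcribed and reporter cDNA amplified, FAM-labelled and digested with HpaI. Fragments were resolved by capillary electrophoresis; gain or loss was fitted against DMSO.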
Heat shock factor protein 1 (Homo sapiens), sequence (Q00613 whole entry, looked up, the tested form may be a part): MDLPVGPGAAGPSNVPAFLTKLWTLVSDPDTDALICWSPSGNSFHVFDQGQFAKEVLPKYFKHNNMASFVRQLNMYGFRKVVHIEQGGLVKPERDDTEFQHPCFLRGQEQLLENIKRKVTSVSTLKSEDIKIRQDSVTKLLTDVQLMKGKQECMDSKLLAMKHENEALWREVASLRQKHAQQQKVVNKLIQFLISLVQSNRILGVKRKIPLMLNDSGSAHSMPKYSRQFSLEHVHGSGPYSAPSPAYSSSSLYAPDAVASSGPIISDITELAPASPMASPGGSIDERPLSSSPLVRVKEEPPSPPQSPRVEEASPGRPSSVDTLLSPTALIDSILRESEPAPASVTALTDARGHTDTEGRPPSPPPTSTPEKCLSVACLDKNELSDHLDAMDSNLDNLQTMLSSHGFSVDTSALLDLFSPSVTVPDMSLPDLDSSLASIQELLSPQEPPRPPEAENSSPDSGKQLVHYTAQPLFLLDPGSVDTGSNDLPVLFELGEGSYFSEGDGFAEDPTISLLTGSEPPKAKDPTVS

Assay [18] can be described thus: ATG_MRE_CIS: Attagene CIS-FACTORIAL HepG2 Assay for human Metal Responsive Element (MRE) (AID 2282954). The settings on record: HepG2 MRE cis-reporter transcription, Attagene multiplex; actives raise or lower the signal. The procedure, abridged:
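Cells were transfected with cis-promoter reporter transcription units, then dosed for 24 h. RNA was reverse-transcribed, amplified, fluorescently labelled and resolved by capillary electrophoresis, and activity was fitted in both directions relative to DMSO.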

Assay [19] in a line: ATG_PBREM_CIS: Attagene CIS-FACTORIAL HepG2 Assay for human Phenobarbital-responsive Enhancer Module (PBREM) (AID 2282955). The settings on record: HepG2 PBREM cis-reporter, Attagene multiplexed transcription; actives raise or lower the signal. The procedure, abridged: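 Endogenous transcription factor activity was read from reporter transcripts in transiently transfected human HepG2 liver cells after 24 h dosing. RT-PCR products were fluorescently labelled, HpaI-cut and sized by capillary electrophoresis; activity fitted bidirectionally against DMSO baseline.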

A short description of assay [20]: ATG_M_32_CIS: Attagene CIS-FACTORIAL HepG2 Assay for M32 Transcription Factor (Internal Marker) (AID 2282949).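 Also: background control marker of the multiplexed CIS panel rather than a real target.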 To be noted: HepG2 Attagene cis-factorial M32 reporter, mRNA; actives raise or lower the signal. The procedure, abridged: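 HepG2 transfectants (cis-regulated reporter transcription units) dosed 24 h. Reporter mRNA by RT-PCR plus CE, analysed as gain or loss relative to DMSO.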

Values joined by “and” are separate entries in the source; they are usually repeats but may differ in a detail not shown here. Identical values can stand only once. A structure can be active in one record and inactive in another. Active and inactive are the calls of the source. The calls were made as follows: active = hit-call score of the fitted dose curve at least 0.9, where 1 is the maximum; inactive = score below 0.9.

In general, AC50 refers to the concentration at which the activity in the assay is half-maximal.

Hypoxia-inducible factor 1-alpha (Homo sapiens), sequence (Q16665 whole entry, looked up): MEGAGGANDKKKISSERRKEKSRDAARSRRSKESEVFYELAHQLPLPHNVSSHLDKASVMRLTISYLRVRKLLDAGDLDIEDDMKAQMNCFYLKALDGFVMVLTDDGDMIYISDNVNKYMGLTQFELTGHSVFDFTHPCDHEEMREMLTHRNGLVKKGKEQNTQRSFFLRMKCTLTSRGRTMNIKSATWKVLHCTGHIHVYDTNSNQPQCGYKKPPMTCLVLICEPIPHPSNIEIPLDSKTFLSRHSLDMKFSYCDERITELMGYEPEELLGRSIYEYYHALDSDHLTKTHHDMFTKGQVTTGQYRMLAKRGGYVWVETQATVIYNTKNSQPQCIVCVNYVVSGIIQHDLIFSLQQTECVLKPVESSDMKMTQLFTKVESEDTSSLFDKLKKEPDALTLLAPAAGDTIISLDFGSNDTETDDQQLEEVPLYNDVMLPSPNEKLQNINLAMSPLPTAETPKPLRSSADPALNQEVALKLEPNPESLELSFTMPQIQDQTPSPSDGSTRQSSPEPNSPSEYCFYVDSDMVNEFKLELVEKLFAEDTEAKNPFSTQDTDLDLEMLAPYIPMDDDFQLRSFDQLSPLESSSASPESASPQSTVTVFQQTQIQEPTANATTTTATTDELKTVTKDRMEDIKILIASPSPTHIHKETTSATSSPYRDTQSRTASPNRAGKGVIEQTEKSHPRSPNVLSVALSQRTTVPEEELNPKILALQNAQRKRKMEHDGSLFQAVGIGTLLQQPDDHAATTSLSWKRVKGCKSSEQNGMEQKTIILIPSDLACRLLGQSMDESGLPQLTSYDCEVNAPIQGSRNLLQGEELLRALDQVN
Transcription factor E2F1 (Homo sapiens), sequence (Q01094 whole entry, looked up): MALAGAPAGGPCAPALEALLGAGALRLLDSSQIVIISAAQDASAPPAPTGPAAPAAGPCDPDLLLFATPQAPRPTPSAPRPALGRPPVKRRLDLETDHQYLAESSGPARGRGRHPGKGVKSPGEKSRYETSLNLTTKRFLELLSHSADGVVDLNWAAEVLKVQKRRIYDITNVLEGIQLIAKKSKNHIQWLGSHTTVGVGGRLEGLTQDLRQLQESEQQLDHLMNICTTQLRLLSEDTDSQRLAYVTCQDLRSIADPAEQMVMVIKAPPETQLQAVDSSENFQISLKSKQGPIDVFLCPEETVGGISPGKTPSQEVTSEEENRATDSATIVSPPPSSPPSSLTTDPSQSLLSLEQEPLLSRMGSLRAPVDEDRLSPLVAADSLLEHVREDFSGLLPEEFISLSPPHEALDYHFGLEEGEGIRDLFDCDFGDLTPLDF

Regarding `COc1cc(C(C)C)c2c(c1)S(=O)(=O)N(COc1cc(=O)n3cccc(OCCN4CCCCC4)c3n1)C2=O`, the molecule was classed as inactive in [1], in [2], in assay [5], in assay [6], in assay [8] and in assay [9]. Also, the outcome in assay [11] and in assay [19] was inactive. Besides, the AC50 is 12.3 µM (active) in [3]; 2.75 µM (active) in assay [4]; 2.02 µM (active) in [7]; 14.1 µM (active) in assay [10]; 4.22 µM (active) in assay [12]; 5.08 µM (active) in [13]. The half-maximal activity concentration (AC50) in assay [14] is 12.3 µM (active); in assay [15], 5.04 µM (active); in assay [16] it was 13.9 µM (active); in assay [17] it was 2.75 µM (active); in assay [18], 9.28 µM (active).
On to `OC(O)(C(F)C(O)(O)C(F)(F)F)C(F)(F)F`, for which the molecule was called inactive in [1], in [2], in assay [3], in assay [4], in [5] and in [6]. Moreover, the call in assay [7], in assay [8], in [9], in assay [10], in assay [11] and in assay [12] was inactive. For the same molecule, the molecule was called inactive in assay [20], in assay [14], in assay [15], in assay [17] and in assay [19]. Also, the AC50 is 150 µM (active) in [6]; 27.8 µM (active) and 9.44 µM (active) in [13].
As for `c1ccc2c(c1)-c1cccc3c1c-2cc1ccccc13`, the molecule was called inactive in assay [1], in [2], in assay [3], in assay [4], in assay [5] and in [6]. For the same molecule, the call in [7], in [8], in [9], in [10], in assay [11] and in [12] was inactive. Also, the outcome in [13], in [20], in [14], in assay [15], in [17] and in [18] was inactive. The outcome in assay [19] was inactive. Further, the AC50 in assay [6] is 0.929 µM (active); in [15], 4.67 µM (active).
